In the library only some 19% were active in any assay of this set; here they are far more common.
Gal4-VP16 FLuc: Gal4-VP16 reporter inhibition counter-screen; 3.5% of 310,000 active; Drosophila S2 Gal4-VP16 UAS-luciferase, luminescence, 20 h; AID 2546; Potency, µM (doses to about 53.6 µM), hits mostly inhibitors;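 also: Gal4-VP16 expression switched on by copper sulfate through the metallothionein promoter; nearly all actives have a fitted effect of over 50% in size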
RORg inh: blocks mouse ROR gamma transcriptional activity; Drosophila S2 Gal4-RORgamma UAS-luciferase reporter, 20 h; Potency, µM (top dose mostly 53.6 µM), usual class: inhibitors; 5.4% of 310,000 active; AID 2551; also: nearly all actives have a fitted effect of over 60% in size
Target sequence (P51450 whole entry, looked up, the tested form may be a part): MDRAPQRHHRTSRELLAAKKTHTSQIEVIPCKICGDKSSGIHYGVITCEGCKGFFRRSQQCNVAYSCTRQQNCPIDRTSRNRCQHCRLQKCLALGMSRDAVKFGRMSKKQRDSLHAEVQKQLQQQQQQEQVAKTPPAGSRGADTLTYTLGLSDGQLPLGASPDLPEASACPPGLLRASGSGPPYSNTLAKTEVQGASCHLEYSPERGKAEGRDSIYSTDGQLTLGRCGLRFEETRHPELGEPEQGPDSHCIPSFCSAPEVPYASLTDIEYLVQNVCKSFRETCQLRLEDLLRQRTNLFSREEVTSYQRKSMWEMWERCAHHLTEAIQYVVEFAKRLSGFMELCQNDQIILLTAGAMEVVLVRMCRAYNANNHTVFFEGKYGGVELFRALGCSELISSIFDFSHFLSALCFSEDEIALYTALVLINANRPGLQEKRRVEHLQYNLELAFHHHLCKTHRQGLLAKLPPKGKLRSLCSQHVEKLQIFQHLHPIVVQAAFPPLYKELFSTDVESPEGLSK
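ROR gamma transcriptional activity was tracked as Gal4-UAS luciferase output in stably transfected Drosophila Schneider cells, with compound added 1 hr before 700 uM copper sulfate induction and a 20 hr ambient-temperature incubation.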
TDP1 cell CPT: growth inhibition of DT40 Tdp1-/-;hTDP1 cells with camptothecin (screen for TDP1 inhibitors); chicken DT40 Tdp1-/-;hTDP1 cells + 20 nM CPT, ATP luminescence, 48 h; Potency, µM (top dose mostly 46.2 µM), usual class: inhibitors; 12% of 420,000 active; AID 686979; also: nearly all actives have a fitted effect of over 55% in size
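Chicken DT40 Tdp1-/- cells complemented with human TDP1, 400 cells/well, exposed to compounds plus 20 nM camptothecin for at least 48 h at 37 C; viability read as ATP content by CellTiter-Glo luminescence.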
TDP1 block: inhibitors of human tyrosyl-DNA phosphodiesterase TDP1. Potency, µM (titrated, usually from 130 µM), actives largely listed as inhibitors. 0.28% of 350,000 active. recombinant TDP1, AlphaScreen DNA substrate cleavage. Q9NUW8; also: nearly all actives have a fitted effect of over 40% in size
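Enzyme-compound mixtures sat 15 min at room temperature, followed by a 5 min reaction with 15 nM final substrate and 10 min with AlphaScreen beads. Recombinant human Tdp1 was used at 1 nM final.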
TDP1 cell noCPT: qHTS for Inhibitors of human tyrosyl-DNA phosphodiesterase 1 (TDP1): qHTS in cells in absence of CPT; DT40 Tdp1-/- hTDP1 cells, no CPT, ATP luminescence, 48 h; Potency, µM (titrated, usually from 46.2 µM), hits mostly inhibitors; 15% of 420,000 active; AID 686978, 2013; also: nearly all actives have a fitted effect of over 55% in size
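A cellular qHTS used chicken DT40 cells lacking endogenous Tdp1 but carrying stably transfected human TDP1. Compounds were applied without camptothecin, and cell growth kinetics were judged by ATP-dependent luminescence after ≥48 hr.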
Hits are given with their value; – = inactive; ? = inconclusive; · = not tested or not shown; [ ] = another dose, or the depositor's remark. Calls follow the shape of the dose curve; as a rule, active = well fitted curve in the direction sought with a large enough effect; inconclusive = small, poorly fitted or top-dose-only effect, or another doubt; inactive = no such curve, though single readings can be large; an effect the other way counts as inactive or inconclusive.

SMILES	Gal4-VP16 FLuc	RORg inh	TDP1 cell CPT	TDP1 block	TDP1 cell noCPT
CCc1ccc[n+](-c2[nH]c(=O)sc2/C=N/N=C(\[O-])CCn2c3ccccc3c3ccccc32)c1	–	–	–	–	–
Cn1c2ccccc2c2cc(C(=O)N3CCOc4ccc(C(C)(O)CCn5cccn5)cc4C3)ccc21 (configuration not stated)	·	·	–	·	–
CCN(CC)c1ccc(S(=O)(=O)N2CCCCC2)cc1NC(=O)C1CCC1	·	·	18µM	–	?
CCC(C)Cn1cnc2c(Sc3c([N+](=O)[O-])ncn3C)nc(N)nc21 (configuration not stated)	·	·	16µM	·	23µM
CCOC(=O)C1CCCN(C(=O)N2CCOCC2)C1 (configuration not stated)	–	?	–	–	–
COc1ccc(Cl)cc1NC(=O)C/C(C)=N/NC(=O)c1ccc(O)cc1	?	8.9µM	–	–	–
CCc1nc2ccc(C(=O)NCc3ccccc3OC)cn2c1N(C=O)CCC(C)C	·	·	23.1µM	·	16.4µM
CC(OC(=O)c1ccc([N+](=O)[O-])s1)C(=O)NC1CCCCC1C (configuration not stated)	·	·	23µM	–	?
CCCCN(C)CCNC(=O)CCn1nc(-c2ccc(C)cc2)ccc1=O	–	–	20.6µM	·	–
Cc1cccc(OCC(=O)Nc2cccc(-c3nc4ccccc4s3)c2)c1	·	·	?	–[12.3 µM]	?
COCCN(Cc1cc2cc3c(cc2nc1Cl)OCO3)C(C)=O	–	–	–	–	–
CCOC(=O)C1CCN(C(=O)Cn2nc(C)n3nc(-c4ccc(OC)cc4)cc3c2=O)CC1	–	–	23µM	–	21µM
CCOP(=O)(OCC)/C(C#N)=C(\O)c1ccc(OC)cc1	–	–	–	·	–
CCOc1ccc(NS(=O)(=O)c2ccc(-c3cc(C)no3)s2)cc1	·	·	?	–	18µM
COc1ccc(C2CC(c3ccc(C)cc3)=NN2C(=O)c2ccccc2)cc1 (configuration not stated)	–	–	21µM	·	15µM
Cc1ccc(C(C)C)c(OCCCCCN2CCOCC2)c1	–	–	–	–	–
Cc1c(-c2nc(-c3cccnc3)no2)cccc1[N+](=O)[O-]	–[10 µM]	–	18µM	–	18µM
COc1ccccc1NC(=O)N1CCCC(C(=O)Nc2cccc(C)c2C)C1 (configuration not stated)	–	–	–	–	–
COc1ccc(OC)c(CCNC(=O)Cn2ccc3cc(S(=O)(=O)N4CCCCC4)ccc32)c1	·	·	?	–	7.3µM
O=C(NCc1ccccc1F)c1cccc(NC(=O)N2CCSc3ncccc32)c1	·	·	23µM	–	?
CC1=CC(C)(C)NC(=S)N1C(C)c1ccccc1 (configuration not stated)	4µM	2.2µM	?	·	?
Cc1ccc2c(c1)-c1nc(-c3ccc4c(c3)NC(=O)CO4)cc(-c3ccc(Cl)cc3)c1CO2	·	·	1.5µM	–	1.3µM
COCCNc1c2c(nc3c(-c4ccccc4)c(C)nn13)CCCC2	–	?	16µM	–	?
CCCCOC(=O)c1ccc(NC(=S)NC(=O)c2c(Br)c(C)nn2C)cc1	13µM	16µM	?	–	21µM
Cc1cccc2c(=O)c(C(=O)NCCCN3CCOCC3)c[nH]c12	–	–	–	–	–
SMILES	Gal4-VP16 FLuc	RORg inh	TDP1 cell CPT	TDP1 block	TDP1 cell noCPT
O=C(Nc1ccc2c(c1)OCO2)c1ccc(NC2CC2)c([N+](=O)[O-])c1	–	–	21µM	–	21µM
C#CC1(O)CCC2C3CCc4cc(O)cc(C)c4C3CCC21C (configuration not stated)	·	·	16.4µM	·	?
CCCNC(=O)NC(=O)COC(=O)c1ccc(S(=O)(=O)N(C)c2ccccc2OC)cc1	?	?	29µM	–	21µM
COc1ccccc1/C=C1\SC(N2CCC(C)CC2)=NC1=O	–	–	?	·	23µM
Cc1ccc(OCc2cc(C(=O)N(C)Cc3cnn(C)c3)no2)cc1C	·	·	–	·	?
Cc1cc(C(F)(F)F)nn1CC(=O)NNC(=S)NCC(C)C	–	7.1µM	–	–	–
CCOCCn1c2ccccc2c2nc3ccccc3nc21	–	–	?	·	?
CC(OC(=O)C1CC1)C(=O)Nc1ccc([N+](=O)[O-])cc1Cl (configuration not stated)	–	–	–	–	–
O=C(CN1C(=O)c2ccccc2C1=O)NCC(=O)OCC(=O)c1ccc(Cl)cc1	?	–	–	–	–
CCCCN(C)C(=O)Cc1c(OC)ccc2cc(Br)ccc12	–	–	23.1µM	–	18.4µM
Cn1c(=O)oc2cc(S(=O)(=O)N3CCN(Cc4ccc5c(c4)OCO5)CC3)ccc21	–	–	–	–	?
CCOC(=O)c1ccc(N2C(=O)c3[nH]nc(-c4ccc(OC)cc4)c3C2c2cccc(O)c2)cc1 (configuration not stated)	·	·	18µM	–	21µM
Cc1ccc(CS(=O)(=O)Cc2ccc(C(=O)NCC3CCCO3)o2)cc1 (configuration not stated)	–	–	–	–	–
O=C(O)c1ccc(NC(=O)c2ccc(Cl)c(S(=O)(=O)N3CCCCCC3)c2)cc1	·	·	–	–	–
CN1CCN(c2ccc(C(=O)c3ccccc3)cc2[N+](=O)[O-])CC1	–	–	–	–	?
O=C(Nc1ccc2nc(SCC(=O)N3CCc4ccccc43)sc2c1)c1cccc(Cl)c1	·	·	?	–	?
COc1cccc(/C=C2\SC(N3CCCC(C)C3)=NC2=O)c1OC (configuration not stated)	–	–	?	·	?
COc1cc(-c2noc(-c3ccc(N4CCOCC4)c([N+](=O)[O-])c3)n2)cc(OC)c1OC	·	·	?	–	5.2µM
COc1ccc2cc(-c3ccsc3)ncc2c1	·	·	–	–	?
CC1CCc2c(sc(NC(=O)COC(=O)c3ccc(NC(=O)CC#N)cc3)c2C#N)C1 (configuration not stated)	·	·	–	–[0.505 µM]	–
CC1=C(C(=O)N2CCCCCC2)CC(CC(=O)NCCc2ccccn2)C(=O)N1Cc1ccccc1 (configuration not stated)	·	·	–	·	–
O=C(NCCCc1nc2ccccc2n1Cc1ccc(Cl)cc1Cl)c1ccco1	·	·	23µM	–	?
COc1ccc(C2/C(=C(/O)c3ccc4c(c3)CC(C)O4)C(=O)C(=O)N2CCCN2CCOCC2)cc1 (configuration not stated)	–	–	–	–	–
C=C1C(=O)[C@]23C[C@H]1CCC2[C@]1(C)C(=O)CC[C@@](C)(C(=O)O)C1C[C@@H]3O (some centres not stated)	·	·	2.9µM	·	3.7µM
CCC(C(=O)NCc1ccc(F)cc1)n1nc(C)n2c(cc3occc32)c1=O (configuration not stated)	–	–	–	–	–
SMILES	Gal4-VP16 FLuc	RORg inh	TDP1 cell CPT	TDP1 block	TDP1 cell noCPT
CN(Cc1ccccc1)Cc1c[nH]c2ccccc12	–	–	5.8µM	–	20.6µM
N#Cc1ccc(CN2CCN(C(=O)CCNS(=O)(=O)c3ccc(F)c(F)c3)CC2)cc1	·	·	–	–	–
CC(=O)NC(N1CCCCC1)C(F)(F)C(F)(F)C(F)(F)C(F)F (configuration not stated)	–	–	–	–	–
Cc1cc(=O)oc2cc(NC(=O)COc3cccc(C(F)(F)F)c3)ccc12	·	·	?	–	?
CC(C)NC(=S)NNc1nc2ccccc2s1	4µM	2.5µM	1.5µM	–	2.9µM
CCC(CC)C(=O)Nc1cccc(-c2nc3ccccc3o2)c1	–	–	?	–	16µM
